Screens as filed in PubChem.
CASP6 VEID inh: human caspase-6 inhibitors, primary screen, biochemical, VEID-R110 fluorescence, single point, set 2. purified caspase-6, Z-VEID-R110 cleavage fluorescence. inhibition, % at 12.5 µM. 0.53% of 350,000 active;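 active = mean inhibition across replicates at least about 35%, with every replicate also reaching that limit, limit read from the data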;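 note: 0% = median of neutral control wells and 100% = no fluorescence left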
Target sequence (P55212 24-179 limits assumed): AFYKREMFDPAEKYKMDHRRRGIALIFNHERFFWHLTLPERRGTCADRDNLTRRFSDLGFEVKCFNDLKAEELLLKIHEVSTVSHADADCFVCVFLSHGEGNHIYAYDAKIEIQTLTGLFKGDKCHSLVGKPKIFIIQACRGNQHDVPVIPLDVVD
Target sequence (P55212 194-293 limits assumed): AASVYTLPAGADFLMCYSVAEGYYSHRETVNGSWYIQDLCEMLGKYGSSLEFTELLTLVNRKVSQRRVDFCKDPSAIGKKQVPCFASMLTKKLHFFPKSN
SIRT5 inh: SIRT5 desuccinylase inhibitors, primary screen, biochemical, fluorescence imaging, single point, set 5; inhibition, % at 15 µM; NAD-dependent protein deacylase sirtuin-5, mitochondrial (Homo sapiens), Q9NXA8; 1.1% of 330,000 active; Purified SirT5, succinyl-peptide AMC, trypsin-coupled fluorescence; in the data active = inhibition above about 15%
NSD2 HMT inh: NSD2 histone methyltransferase inhibitors, primary screen, biochemical, AlphaScreen, single concentration, set 2; Histone-lysine N-methyltransferase NSD2 (Homo sapiens), O96028; NSD2 peptide methylation, 120 min; inhibition, % at 12.5 µM; 0.54% of 310,000 active; AID 743445, 2014; in the data active = inhibition above about 50%
UBC9 SUMO inh: inhibitors of in vitro SUMOylation cascade, primary screen, biochemical, HTRF, uHTS. SUMO-conjugating enzyme UBC9 (Homo sapiens), P63279. HTRF SUMOylation assay, SAE1/SAE2 + UBC9. inhibition, % at 35 µM. 0.36% of 290,000 active; in the data active = inhibition above about 50%, passing the limit was not always enough
* = called active by the depositor; / = not tested or not shown; ! = a repeat was not active. Compounds with a hit are over-represented: about 1.6% of the library has one in this group of screens.

SMILES | CASP6 VEID inh | SIRT5 inh | NSD2 HMT inh | UBC9 SUMO inh
COc1ccc(C(=O)Nc2cc(C(=O)O)cc(C(=O)O)c2)cc1Cl | 82* | -3 | 3 | 12
Cc1onc(-c2ccccc2)c1C(=O)NCc1ccco1 | / | / | 2 | 19
COc1ccc([Si](C)(C)[C@H]2[C@H](CCO)O[C@@]3(C(=O)N(Cc4ccccc4)c4ccc(N5CCCCC5=O)cc43)[C@@H]2C)cc1 | -1 | 4 | / | /
COc1cccc(C2CC(c3ccc(Br)cc3)=NN2C(=O)c2ccncc2)c1OC (stereo unspecified) | 2 | 112* | 1 | 10
CCC(c1nnnn1C(C)(C)C)N1CCN(Cc2ccccc2OC)CC1 (stereo unspecified) | 1 | 17* | 0 | 15
Cn1c(=O)c2c(-c3ccccc3)n(-c3cccc(O)c3)cc2n(C)c1=O | 5 | 39* | / | /
CCc1nc2ccc(C(=O)N3CC(C)CC(C)C3)cc2nc1CC (stereo unspecified) | / | / | -2 | /
CO[C@H]1CN(C)C(=O)c2cc(NS(=O)(=O)CC(F)(F)F)ccc2OC[C@@H](C)N(Cc2ccccn2)C[C@H]1C | -4 | 4 | / | /
C[C@@H]1CN([C@H](C)CO)C(=O)c2cc(NC(=O)CCCN(C)C)ccc2O[C@@H]1CN(C)S(=O)(=O)c1ccc(F)cc1 | -4 | -4 | / | /
C[C@H](CO)N1C[C@H](C)[C@H](CN(C)C(=O)c2ccccc2F)Oc2ncc(Br)cc2C1=O | 1 | 26*! | / | /
O=S(=O)(c1ccccc1)N1CC2(C1)[C@H](c1ccccc1)[C@H](CO)N2CCC(F)(F)F | -1 | 17* | / | /
CO[C@H]1CN(C)C(=O)c2cc(NC(=O)c3nc4ccccc4s3)ccc2OC[C@H](C)N(Cc2cncnc2)C[C@@H]1C | / | 15* | / | /
COc1cccc(NC(=O)N2CC(=O)N3[C@@H](CO)[C@H](c4ccc(C#CCC5CCCC5)cc4)[C@@H]3C2)c1 | 2 | 20* | / | /
O=C1NC(=S)S/C1=C1\Sc2ccccc2N1CCCS(=O)(=O)O | / | / | 3 | -13
COc1ccc(-n2c(N)c(C(=O)NCC3CCCO3)c3nc4ccccc4nc32)c(OC)c1 (stereo unspecified) | / | / | -29 | 82
O=C(CSc1nnnn1-c1ccc(O)cc1)NC1CCCCC1 | -4 | 1 | -1 | -5
CC(C)CC#Cc1ccc2c(c1)O[C@@H](CN(C)C(=O)C1CCCCC1)[C@H](C)CN([C@@H](C)CO)S2(=O)=O | 1 | 17* | / | /
C[C@H](CO)N1C[C@H](C)[C@@H](CN(C)Cc2ccc(Cl)c(Cl)c2)Oc2ccc(NS(=O)(=O)c3ccccc3)cc2CC1=O | -1 | 28* | / | /
CO[C@H]1CN(C)C(=O)c2cccc(C#N)c2OC[C@H]2O[C@H](CC[C@H]2OC)CCN(C)C(=O)[C@@H]1C | 0 | 1 | / | /
O=C(C[C@H]1C[C@H]2c3cc(NS(=O)(=O)c4ccc(F)cc4)ccc3O[C@H]2[C@@H](CO)O1)NCc1ccc(-c2ccccc2)cc1 | 1 | 1 | / | /
O=C(O)c1ccc(N=Nc2c(O)[nH]c3cc(Cl)ccc23)cc1 | 38* | 12 | 4 | 1
O=C(Nc1cc(F)ccc1F)N1CC(=O)N2[C@@H](CO)[C@@H](c3ccc(C#CC4CCCCC4)cc3)[C@@H]2C1 | 2 | 21* | / | /
CCC(=O)c1ccc(OCC(=O)OCC(=O)c2cc(C)n(C)c2C)cc1 | 36* | -3 | 0 | -3
Cc1ccnc(NCc2cccc3ccccc23)c1 | 5 | 53* | 2 | 4
COc1ccccc1C#Cc1ccc2c(c1)[C@H]1[C@H](CCN1C(=O)c1cccc(F)c1)[C@H](CO)N2 | 2 | -29 | / | /
SMILES | CASP6 VEID inh | SIRT5 inh | NSD2 HMT inh | UBC9 SUMO inh
CC(=O)N1CC(=O)N2[C@H](CO)[C@@H](c3ccc(-c4ccncc4)cc3)[C@@H]2C1 | 0 | -4 | / | /
O=C(OCc1cn([C@H]2CN(C(=O)c3cccs3)[C@@H](c3ccccc3)C[C@@H]2O)nn1)c1ccccc1 | 6 | 2 | / | /
CCCCCCCC(=O)Nc1ccc(C(=O)N/N=C/c2cccc([N+](=O)[O-])c2)cc1 | / | / | 0 | 50*
C/C=C/c1ccc([C@H]2[C@@H](CO)N(C(C)=O)C23CN(C(=O)c2ccc(F)cc2)C3)cc1 | -2 | 1 | / | /
CCOc1ccccc1N(C(=O)c1snc(C(N)=O)c1N)C(C(=O)NCC1CCCO1)c1ccc2ncccc2c1 (stereo unspecified) | -2 | 2 | -1 | 12
COc1ccc(N(C(=O)c2snc(C(N)=O)c2N)C(C(=O)NC2CCCCC2)c2ccc(C)o2)c(OC)c1 (stereo unspecified) | 0 | 0 | 0 | -15
CCC1(c2ccc(F)cc2)NC(=O)N(CC(=O)Nc2cccc(S(=O)(=O)N3CCCCC3)c2)C1=O (stereo unspecified) | 3 | 15* | -4 | /
